Laboratory results: PubChem BioAssay
For part of these data: Entries with a potency or affinity are not part of this list. Activity calls are given as the source filed them.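 The calls were made as follows, unless noted: active = fitted half-maximal concentration within 10 nM to 100 µM, steepness 0.5 to 2, significant signal drop, low assay interference; inactive = the rest.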

Legend:
[1] = molecular target: Cell division control protein 42 homolog (Homo sapiens) (UniProt P60953); assay: inhibition of fluorescent GTP binding to constitutively active Cdc42 – biochemical, multiplex bead flow cytometry, Bodipy-FL-GTP, dose response (AID 1333;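 active = fitted half-maximal concentration within the tested dose range, moderate curve steepness, a statistically real signal drop, and little compound fluorescence or tag-binding interference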)
[2] = molecular target: Cell division control protein 42 homolog (Homo sapiens) (UniProt P60953); assay: inhibition of fluorescent GTP binding to wildtype Cdc42 – biochemical, multiplex bead flow cytometry, Bodipy-FL-GTP, dose response (AID 1334;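 active = fitted half-maximal concentration within the tested range, moderate curve steepness, significant signal drop, and little compound fluorescence or bead-linkage interference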); conditions: bead-based flow cytometry, Bodipy-FL-GTP binding to GST-Cdc42; at 100 µM (top of the series) unless noted
[3] = molecular target: GTPase HRas (Homo sapiens) (UniProt P01112); assay: Ras wt fluorescent GTP loading blockade – biochemical, wildtype, multiplex bead flow cytometry, dose response (AID 1335); conditions: bead-based flow cytometry, Bodipy-GTP binding to GST-Ras; at 100 µM (top of the series) unless noted
[4] = test system: Ras-related protein Rab-7a (dog), GTP binding; assay: blockers of fluorescent GTP binding to Rab7 – biochemical, wildtype, multiplex bead flow cytometry, dose response (AID 1336; call rule not given here)
[5] = molecular target: Ras-related C3 botulinum toxin substrate 1 (Homo sapiens) (UniProt P63000); assay: inhibition of wildtype Rac1 nucleotide loading – biochemical, multiplex bead flow cytometry, dose response (AID 1340;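 active = dose curve with midpoint inside tested range, moderate steepness, plateau gap beyond fit error, low compound glow and bead-link interference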); conditions: GST-Rac1 beads, Bodipy-FL-GTP binding; at 100 µM (top of the series) unless noted
[6] = molecular target: GTPase HRas (Homo sapiens) (UniProt P01112); assay: blockade of GTP loading onto mutant Ras – biochemical, activated mutant, multiplex bead flow cytometry, dose response (AID 1341;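 active = dose-response curve with midpoint inside the tested range, moderate steepness, significant amplitude and little compound fluorescence or bead-attachment interference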;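 also: GST-tagged constitutively activated Ras mutant immobilized on beads and multiplexed with other GTPases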)
[7] = hit retest on RPL19A-GFP reporter strain – cell-based, S. cerevisiae, flow cytometry, cherry picks, mother/daughter gates, confirmation (AID 2270;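 active = GFP response below 50% of the DMSO control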); conditions: 3 h, at 10 µM, stronger effect = lower value, 100 = same GFP as DMSO wells
[8] = yeast TOR pathway reporter LAP4-GFP change – cell-based, cherry picks, flow cytometry, mother/daughter gates, confirmation (AID 2271;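 active = GFP response above 150% of the DMSO control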;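 also: ratio of sample to DMSO plate mean so 100% equals DMSO level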); conditions: S. cerevisiae LAP4-GFP strain, 3 h, at 10 µM, stronger effect = higher value, 100 means same as DMSO control
[9] = TOR pathway reporter MEP2-GFP, retest of hits – S. cerevisiae, flow cytometry GFP, cherry picks, confirmation (AID 2272;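 active = GFP response above 150% of the DMSO control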;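 also: ratio of well signal to plate DMSO mean so 100% equals DMSO level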); conditions: S. cerevisiae MEP2-GFP strain, 3 h, at 10 µM, stronger effect = higher value
[10] = yeast AGP1-GFP fluorescence change, single-dose – cell-based, flow cytometry, S. cerevisiae, cherry picks, confirmation (AID 2273;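 active = GFP response above 150% of the DMSO level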;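 also: median GFP channel fluorescence over the whole cell population gate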); conditions: S. cerevisiae AGP1-GFP strain, 3 h, at 10 µM
[11] = TOR pathway CIT2 reporter hit retest – S. cerevisiae, GFP fusion, cherry picks, mother/daughter gates, confirmation (AID 2274;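 active = GFP response above 150% of the DMSO level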); conditions: S. cerevisiae CIT2-GFP strain, flow cytometry, 3 h, at 10 µM, stronger effect = higher value
[12] = measured here: daughter cell gate
[13] = measured here: mother cell gate
[14] = measured here: daughter cell gate response
[15] = measured here: mother cell gate response

Chain of GTPase HRas (Homo sapiens) (P01112 whole entry, looked up): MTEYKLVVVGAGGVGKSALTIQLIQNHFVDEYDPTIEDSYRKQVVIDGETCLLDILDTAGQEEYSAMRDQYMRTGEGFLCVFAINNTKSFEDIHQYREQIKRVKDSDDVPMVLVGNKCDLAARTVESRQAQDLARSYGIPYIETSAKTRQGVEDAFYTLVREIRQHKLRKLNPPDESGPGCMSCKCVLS
Chain of Cell division control protein 42 homolog (Homo sapiens) (P60953 whole entry, looked up): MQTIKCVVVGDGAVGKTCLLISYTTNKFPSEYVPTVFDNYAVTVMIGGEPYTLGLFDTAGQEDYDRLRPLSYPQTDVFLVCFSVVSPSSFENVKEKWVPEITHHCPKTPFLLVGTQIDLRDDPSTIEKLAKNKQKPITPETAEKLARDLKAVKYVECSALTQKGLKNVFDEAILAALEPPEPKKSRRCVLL

| Compound | outcome [1] | fluorescence, percent of control (lower = inhibition) [2] | GTP binding, percent of control [3] [%] | outcome [4] | GTP binding signal, raw median fluorescence (lower = inhibition) (MCF (arbitrary fluorescence units)) [5] | outcome [6] | GFP response vs DMSO [7] | GFP response vs DMSO [7, 12] [%] | GFP response vs DMSO [7, 13] [%] | GFP response relative to DMSO [8] | GFP response relative to DMSO [8, 14] [%] | GFP response relative to DMSO [8, 15] [%] | GFP response vs DMSO [9] | GFP response, % of DMSO [10] | GFP response, % of DMSO [11] | GFP response, % of DMSO [11, 12] [%] | GFP response, % of DMSO [11, 13] [%] |
| --- | --- | --- | --- | --- | --- | --- | --- | --- | --- | --- | --- | --- | --- | --- | --- | --- | --- |
| Cc1cc2nc3c(=O)[nH]c(=O)[nH]c3nc2c([N+](=O)[O-])c1N | inactive | 35% | 75.6 | inactive | 192 | inactive |  |  |  |  |  |  |  |  |  |  |  |
| S=c1[nH]nc(-c2ccc3ccccc3n2)n1-c1ccccc1Cl | inactive | 45.1% | 60.2 | inactive | 165 | inactive |  |  |  |  |  |  |  |  |  |  |  |
| CCN1/C(=C/C=C/c2oc3ccc4ccccc4c3[n+]2CC)Oc2ccc3ccccc3c21 | inactive | 59.4% | 108 | inactive | 275 | inactive |  |  |  |  |  |  |  |  |  |  |  |
| C=CCN1C(=NC(=O)CCCC(=O)O)SC2CS(=O)(=O)CC21 (centres undefined) | inactive | 38.3% | 85.7 | inactive | 312 | inactive |  |  |  |  |  |  |  |  |  |  |  |
| O=c1c2c(-c3ccccc3)csc2nc2c3ccccc3c(NCCN3CCOCC3)nn12 | inactive | 32.1% | 66.4 | inactive | 168 | inactive |  |  |  |  |  |  |  |  |  |  |  |
| COc1cccc(OC)c1-c1nn2c(-c3cc(-c4ccccc4)n[nH]3)nnc2s1 | inactive | 131% [at 33.3 µM] | 1380 | inactive | 438 [at 33.3 µM] | inactive |  |  |  |  |  |  |  |  |  |  |  |
| Cc1cc(C(=O)O)sc1CNc1ccc(Cl)cc1 | inactive | 63.1% | 88.6 | inactive | 34.7 | inactive |  |  |  |  |  |  |  |  |  |  |  |
| CCOC(=O)N1CCN(C(=O)CCc2ccc(S(=O)(=O)NCCc3ccccc3)cc2)CC1 | inactive | 48.3% | 57.7 | inactive | 0 | inactive | 99.3% (inactive) | 100 | 97.8 | 95.3% (inactive) | 99 | 94.4 | 101% (inactive) | 108% (inactive) | 100% (inactive) | 101 | 100 |
| CCC/C(O)=C1\C(=O)CC(C)(C)CC1=Nc1ccccc1OC | inactive | 41.5% | 88.8 | inactive | 276 | inactive |  |  |  |  |  |  |  |  |  |  |  |
| COCCN1C(=O)/C(=C/c2ccc(N3CCCC3)cc2C)SC1=S | inactive | 77.8% | 104 | inactive | 224 | inactive | 99.6% (inactive) | 99.1 | 100 | 117% (inactive) | 117 | 116 | 143% (inactive) | 101% (inactive) | 112% (inactive) | 112 | 112 |
| COC(=O)n1c(=S)oc2cc(Cl)ccc21 | inactive | 58.3% | 154 | inactive | 170 | inactive | 106% (inactive) | 93.9 | 94.5 | 126% (inactive) | 105 | 110 | 141% (inactive) | 111% (inactive) | 121% (inactive) | 98.3 | 100 |
